One sequence from article PMC7862700, “An all-to-all approach to the identification of sequence-specific readers for epigenetic DNA modifications on cytosine” can be followed below.

Holding throughout (experiment): DAPPL (digital affinity profiling via proximity ligation, sequencing); 10 mM Tris-HCl pH 7.5, 50 mM NaCl, 1 mM DTT, 4% glycerol, room temperature, 30 min; GST-TFs on glutathione beads, 16-mer random dsDNA library, 0.1% formaldehyde crosslink after washing; high values mean tight binding
Common to all, as to details: protein: recombinant; tags: N-terminal GST; dsDNA, one strand shown

One assay concerns the target T1, FLI1 (Homo sapiens, UniProt Q01543 1-452).
T1 sequence: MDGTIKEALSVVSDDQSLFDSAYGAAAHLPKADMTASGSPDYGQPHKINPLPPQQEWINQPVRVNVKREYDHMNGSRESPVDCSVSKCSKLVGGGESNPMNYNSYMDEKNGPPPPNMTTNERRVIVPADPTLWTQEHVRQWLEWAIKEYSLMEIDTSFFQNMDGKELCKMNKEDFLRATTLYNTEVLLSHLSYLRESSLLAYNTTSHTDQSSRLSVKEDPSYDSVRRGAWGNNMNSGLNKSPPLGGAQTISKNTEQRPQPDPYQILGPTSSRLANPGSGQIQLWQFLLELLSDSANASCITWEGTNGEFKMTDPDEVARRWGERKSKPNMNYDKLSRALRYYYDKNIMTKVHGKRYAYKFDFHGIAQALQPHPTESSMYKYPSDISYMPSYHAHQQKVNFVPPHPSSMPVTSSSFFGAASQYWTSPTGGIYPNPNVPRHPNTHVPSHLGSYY
The procedure, abridged:
(§1)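 Human transcription factors fused to GST were expressed in yeast, captured on glutathione beads, given DNA barcodes and pooled with a GST-only negative control. Pools were incubated with 200 nmole of a 16-mer random double-stranded DNA library in Tris/NaCl/DTT/glycerol buffer at room temperature for 30 min. They were then washed, crosslinked with 0.1% formaldehyde, proximity-ligated (BsaI/T4 ligase, 1 h, 37 °C), PCR-amplified and sequenced on an Illumina NextSeq500. Binding signal is each 6-mer's read frequency for a factor divided by its frequency for the GST control.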

A further assay addresses T2, GABPA (Homo sapiens, UniProt Q06546 1-454).
T2 sequence: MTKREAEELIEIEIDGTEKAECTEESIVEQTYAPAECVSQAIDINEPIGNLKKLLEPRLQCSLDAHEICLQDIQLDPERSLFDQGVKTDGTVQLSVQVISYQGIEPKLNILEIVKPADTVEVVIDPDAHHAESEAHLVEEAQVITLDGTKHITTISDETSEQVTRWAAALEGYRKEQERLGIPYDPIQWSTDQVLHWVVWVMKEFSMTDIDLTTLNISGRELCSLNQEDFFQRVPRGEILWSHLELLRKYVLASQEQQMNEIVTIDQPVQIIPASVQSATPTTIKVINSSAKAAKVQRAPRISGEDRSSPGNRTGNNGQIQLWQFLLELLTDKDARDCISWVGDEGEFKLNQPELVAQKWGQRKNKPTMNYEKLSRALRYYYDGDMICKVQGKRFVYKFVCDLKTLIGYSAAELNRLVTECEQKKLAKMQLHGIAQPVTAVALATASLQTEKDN
The procedure, abridged: as §1

The target in a further assay is T3, ERG (Homo sapiens, UniProt P11308 1-479).
T3 sequence: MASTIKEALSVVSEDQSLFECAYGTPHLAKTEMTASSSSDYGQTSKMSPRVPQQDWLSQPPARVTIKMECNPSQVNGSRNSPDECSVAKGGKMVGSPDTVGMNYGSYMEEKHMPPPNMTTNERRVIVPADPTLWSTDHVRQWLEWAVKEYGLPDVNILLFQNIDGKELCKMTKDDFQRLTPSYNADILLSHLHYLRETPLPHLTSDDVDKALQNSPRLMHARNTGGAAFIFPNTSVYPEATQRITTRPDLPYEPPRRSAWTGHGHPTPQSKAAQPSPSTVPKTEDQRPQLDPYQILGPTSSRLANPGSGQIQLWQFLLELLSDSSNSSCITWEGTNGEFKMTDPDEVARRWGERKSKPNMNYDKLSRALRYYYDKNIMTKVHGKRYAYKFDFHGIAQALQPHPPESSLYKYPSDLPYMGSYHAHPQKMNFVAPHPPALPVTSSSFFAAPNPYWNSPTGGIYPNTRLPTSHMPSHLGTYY
The procedure, abridged: as §1

A further assay concerns the target T4, EHF (Homo sapiens, UniProt Q9NZC4 1-300).
T4 sequence: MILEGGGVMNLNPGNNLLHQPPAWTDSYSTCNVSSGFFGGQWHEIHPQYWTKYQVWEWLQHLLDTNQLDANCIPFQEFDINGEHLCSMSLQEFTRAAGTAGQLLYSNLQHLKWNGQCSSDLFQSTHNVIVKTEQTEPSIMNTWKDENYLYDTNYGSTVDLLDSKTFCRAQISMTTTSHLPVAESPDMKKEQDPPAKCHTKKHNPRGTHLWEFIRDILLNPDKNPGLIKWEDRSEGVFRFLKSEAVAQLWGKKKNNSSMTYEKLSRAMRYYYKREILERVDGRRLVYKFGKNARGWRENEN
The procedure, abridged: as §1

The next assay concerns the target T5, ELK3 (Homo sapiens, UniProt P41970 1-407).
T5 sequence: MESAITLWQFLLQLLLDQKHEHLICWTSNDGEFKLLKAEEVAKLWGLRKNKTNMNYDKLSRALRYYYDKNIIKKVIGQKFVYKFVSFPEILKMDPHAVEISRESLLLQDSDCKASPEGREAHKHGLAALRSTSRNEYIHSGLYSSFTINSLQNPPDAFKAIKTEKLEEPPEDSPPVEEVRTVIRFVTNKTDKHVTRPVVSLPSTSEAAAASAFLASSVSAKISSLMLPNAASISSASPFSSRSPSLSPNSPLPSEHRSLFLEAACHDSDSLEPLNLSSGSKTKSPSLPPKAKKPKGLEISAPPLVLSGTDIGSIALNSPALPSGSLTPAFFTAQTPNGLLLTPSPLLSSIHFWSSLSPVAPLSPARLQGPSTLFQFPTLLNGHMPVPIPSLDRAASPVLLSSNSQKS
The procedure, abridged:
as §1

The next assay has as its target T6, SPIC (Homo sapiens, UniProt Q8N5J4 1-248).
T6 sequence: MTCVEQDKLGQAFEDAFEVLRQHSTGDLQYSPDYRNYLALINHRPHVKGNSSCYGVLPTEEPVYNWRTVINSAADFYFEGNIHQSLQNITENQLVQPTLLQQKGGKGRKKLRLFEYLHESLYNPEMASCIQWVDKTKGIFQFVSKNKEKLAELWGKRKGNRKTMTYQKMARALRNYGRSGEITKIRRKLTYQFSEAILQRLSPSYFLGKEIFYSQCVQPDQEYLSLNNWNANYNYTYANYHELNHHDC
The procedure, abridged:
as §1

Another assay has as its target T7, ETV2 (Homo sapiens, UniProt O00321 1-342).
T7 sequence: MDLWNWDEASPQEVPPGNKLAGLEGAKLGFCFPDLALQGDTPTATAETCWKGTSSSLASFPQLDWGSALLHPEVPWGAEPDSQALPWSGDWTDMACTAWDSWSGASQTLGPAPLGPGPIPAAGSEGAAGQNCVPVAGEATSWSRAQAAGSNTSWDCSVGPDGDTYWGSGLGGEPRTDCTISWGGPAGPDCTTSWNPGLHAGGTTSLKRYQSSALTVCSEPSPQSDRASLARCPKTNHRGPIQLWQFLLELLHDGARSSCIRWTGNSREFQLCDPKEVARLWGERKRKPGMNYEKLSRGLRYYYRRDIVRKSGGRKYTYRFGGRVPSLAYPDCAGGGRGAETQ
The procedure, abridged: as §1

Another assay has as its target ETV1 (Homo sapiens, UniProt P50549 1-477). The procedure, abridged: as §1
A further assay deals with T8, ERF (Homo sapiens, UniProt P50548 1-548).
T8 sequence: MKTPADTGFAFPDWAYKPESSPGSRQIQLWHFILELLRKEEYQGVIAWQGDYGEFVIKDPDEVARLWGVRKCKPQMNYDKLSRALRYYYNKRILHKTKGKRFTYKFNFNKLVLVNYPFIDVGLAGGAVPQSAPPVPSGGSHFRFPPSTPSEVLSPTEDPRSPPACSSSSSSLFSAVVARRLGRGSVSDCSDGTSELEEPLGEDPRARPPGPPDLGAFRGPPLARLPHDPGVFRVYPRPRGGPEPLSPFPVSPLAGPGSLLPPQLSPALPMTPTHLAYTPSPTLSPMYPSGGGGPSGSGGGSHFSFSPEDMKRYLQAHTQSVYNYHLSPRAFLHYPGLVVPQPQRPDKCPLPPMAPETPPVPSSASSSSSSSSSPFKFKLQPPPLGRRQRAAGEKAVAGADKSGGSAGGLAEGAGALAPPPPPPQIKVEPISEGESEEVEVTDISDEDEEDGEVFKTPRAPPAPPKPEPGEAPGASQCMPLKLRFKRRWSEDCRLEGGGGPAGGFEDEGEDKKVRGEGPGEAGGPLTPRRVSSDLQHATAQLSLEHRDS
The procedure, abridged: as §1

ETV1, sequence (P50549 whole entry): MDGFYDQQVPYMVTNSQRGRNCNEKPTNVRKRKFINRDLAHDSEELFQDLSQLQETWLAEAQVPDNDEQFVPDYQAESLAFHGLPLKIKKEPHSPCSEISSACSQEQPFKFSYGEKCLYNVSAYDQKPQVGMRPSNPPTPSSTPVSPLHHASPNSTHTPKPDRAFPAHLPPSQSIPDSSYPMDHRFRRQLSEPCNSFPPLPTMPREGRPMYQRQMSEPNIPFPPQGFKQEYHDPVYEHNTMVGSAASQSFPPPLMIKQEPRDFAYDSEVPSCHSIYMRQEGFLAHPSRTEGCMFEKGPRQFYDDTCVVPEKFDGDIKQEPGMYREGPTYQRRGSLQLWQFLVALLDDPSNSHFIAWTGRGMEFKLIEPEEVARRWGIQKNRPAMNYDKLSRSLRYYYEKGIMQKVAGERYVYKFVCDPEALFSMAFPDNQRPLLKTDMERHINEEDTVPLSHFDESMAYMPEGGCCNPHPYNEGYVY

In the case of GTCGAC, the binding signal is 1.04 fold enrichment (6-mer frequency, TF over GST control) with FLI1; 1.02 fold enrichment (6-mer frequency, TF over GST control) in the assay with GABPA; 1.07 fold enrichment (6-mer frequency, TF over GST control) with ERG; 1.01 fold enrichment (6-mer frequency, TF over GST control) with EHF; 1.06 fold enrichment (6-mer frequency, TF over GST control) in the assay with ELK3; 1.07 fold enrichment (6-mer frequency, TF over GST control) in the assay with SPIC. Also, the binding signal in the assay with ETV2 is 1.02 fold enrichment (6-mer frequency, TF over GST control); with ETV1, 1 fold enrichment (6-mer frequency, TF over GST control); in the assay with ERF it was 1.07 fold enrichment (6-mer frequency, TF over GST control).
